According to PubChem BioAssay (NCI):
The panel holds about 83,000 compounds, 20% with a hit somewhere; the sample as a whole holds those more often.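 Assay: single dose, 48 h. Readout: percent growth (0 = no net growth; negative = cell death). Active: <10.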 Unmarked numbers belong to inactive results. Activity calls are given as the source filed them.

system: M14 melanoma; assay: NCI-60 one-dose screen, 48 h (100 = growth as untreated, 0 = no growth, -100 = all killed); settings: 10 µM
Description: Growth inhibition of the M14 human tumor cell line is measured as a screen for anti-cancer activity. Cells are grown in 96 well plates and exposed to the test compound for 48 hours. Compounds are tested at a single concentration, which is 10^-5 M for most compounds. The reported endpoint is percent growth (GI% or GIPRCNT), where numbers from 0 - 100% represent growth inhibition, and numbers from -100% - 0 represent cell death. For example, a value of 40 represents 60% growth inhibition. A value of 0 means no net growth occurred over the course of the experiment. A value of -40 indicates 40% of cells at the beginning of the experiment died by the end of the experiment. A value of -100 means all cells are dead at the end of the experiment.
NCI-60 Human Tumor Cell Lines Screen was performed using the standard one-dose NCI protocol, which is described in more detail at https://dtp.cancer.gov/discovery_development/nci-60/default.htm.
Compounds with GIPRCNT values below 10 were considered active. Activity score was based on GIPRCNT using the following formula: […]
Score is 0 for GIPRCNT values of 100 or above, 50 for GIPRCNT values of 0, and 100 for GIPRCNT values of -100.

Row | Structure (SMILES) | growth
1 | Cc1[nH]c2ccccc2c1/C=N/Nc1ncnc2sc3c(c12)CCN(CC(=O)OC(C)(C)C)C3 | 73.1%
2 | O=C(CCCSc1nc(-c2ccc(Cl)cc2)cc(-c2ccc(Cl)cc2)n1)NO | -15.5% (active)
3 | O=C1c2ccccc2C(=O)c2c1ccc(C(Br)Br)c2[N+](=O)[O-] | 36.6%
4 | O=C(Nc1ccc(NS(=O)(=O)c2ccc(F)cc2)cc1)C12CC3CC(CC(C3)C1)C2 | 96.6%
5 | O=C(N/N=C/c1ccc([N+](=O)[O-])cc1)c1ccccc1Nc1cccc(C(F)(F)F)c1 | 86.4%
6 | CCN(CC)CCOc1cccc2c1C(=O)c1cccc(OCCN(CC)CC)c1C2=O | 35.4%
7 | COc1cc(C(=O)N2CCN(c3cc4c(cc3F)c(=O)c(C(=O)NO)cn4C3CC3)CC2)cc(OC)c1OC | 103%
8 | CN(C)CCCSc1ccccc1NC1=C(Cl)C(=O)C(Nc2ccccc2SCCCN(C)C)=C(Cl)C1=O | 94.7%
9 | NS(=O)(=O)c1ccc(N2N=C(c3ccccc3)CCC2=O)cc1 | 100%
10 | COc1ccc2c(c1)OC(N)=C(C#N)C2c1cc(OC)c(OC)c(OC)c1 (stereo not given) | 5.11% (active)
11 | CNC(=O)c1cc(Oc2ccc3c(c2)sc2nc(-c4ccc(N)cc4)cn23)ccn1 | 15.5%
12 | COc1cc(N)c2ncccc2c1SC | 104%
13 | CCOC(=O)c1cc(C(=O)c2cc(OC)cc(OC)c2)n2nc(C)ccc12 | 11.4%
14 | Clc1ccc2c(c1)C(N1CCNCC1)=Nc1ccccc1O2 | 15.7%
15 | CC(C)N(CCOc1cccc(-c2nc3sccn3c2-c2ccnc(S(C)(=O)=O)n2)c1)C(C)C | 111%
16 | COc1ccc(Cl)cc1Nc1nc(C(F)(F)F)ccc1C(=O)N/N=C/c1ccc(Cl)cc1 | 57.3%
17 | COc1ccccc1-n1c(-c2sc(NC(C)=O)nc2C)n[nH]c1=S | 98.8%
18 | Cc1cc(SC#N)cc(C(C)(C)C)c1O | 90.3%
19 | CCOS(=O)(=O)c1c(C(C)C)cc(C(C)C)cc1C(C)C | 92.8%
20 | COC(=O)C1OC1c1cc([N+](=O)[O-])ccc1OC (stereo not given) | 95%

Row | Structure (SMILES) | growth
21 | C#CC(C)(O)[C@@H]1C[C@H](CC(=O)O)C1(C)C (stereo not given in full) | 105%
22 | NS(=O)(=O)Oc1ccc2c(ccn2C(=O)C23CC4CC(CC(C4)C2)C3)c1 | 112%
23 | COc1ccccc1/C=N\N/C(N)=N\N=C\c1ccccc1OC | -3.67% (active)
24 | O=C1c2ccccc2C(=O)c2c1ccc1c(=O)n(-c3ccccc3C(F)(F)F)nnc21 | 5.14% (active)
25 | CN(C)CCN(Cc1ccccc1)c1ccc2ccccc2n1 | 91.3%
26 | CCOC(=O)CSc1nc(-c2cc(OC)ccc2OC)cc(-c2ccc(OC)cc2)c1C#N | 76.9%
27 | O=[N+]([O-])c1ccc2ncccc2c1Cl | 49.5%
28 | OCCn1cccn1 | 112%
29 | CCCCCOC(=O)Nc1nc(=O)n(C2O[C@H](C)[C@@H](O)[C@H]2O)cc1F (stereo not given in full) | 108%
30 | O=C1CC(SC(=S)C2CCCC2=O)C(=O)N1 (stereo not given) | 101%
31 | CN(C)CCCOc1ccc(OCCCN(C)C)c2c1C(=O)c1ccccc1C2=O | 1.61% (active)
32 | NC(N)=N/N=C(\c1ccccc1)C(O)c1ccccc1 (stereo not given) | 97.3%
33 | CC(CN(C)C)Oc1ccccc1NC1=C(Cl)C(=O)C(Nc2ccccc2OC(C)CN(C)C)=C(Cl)C1=O (stereo not given) | -65% (active)
34 | CC(=O)OC/C=C(/C)C[P+](c1ccccc1)(c1ccccc1)c1ccccc1 | 46.6%
35 | COc1ccc(NC(=O)C2CC3C=CC2C3)c([N+](=O)[O-])c1 (stereo not given) | 130%
36 | C=CCn1c(SCC(=O)Nc2ccc(C(=O)/C=C/c3cc(OC)c(OC)c(OC)c3)cc2)nnc1-c1cc(-c2ccc(Cl)cc2)nc2ccccc12 | 95.5%
37 | O=C1c2ccccc2C(=O)N1CCCCNc1ccccc1 | 98.9%
38 | CCN1CCN(CCC(=O)Nc2cccc(-n3cc(-c4ccncc4)c(-c4ccc(Cl)c(OC)c4)n3)c2)CC1 | -63.4% (active)
39 | Nc1c(Br)cc(Br)c2c1[nH]c(=O)c1ccccc12 | 100%
40 | COc1ccc(-c2nn(-c3cccc(Cl)c3)cc2-c2cc(-c3ccccc3)[nH]c(=O)c2C#N)cc1 | 32.5%
